Measured values as given in PubChem BioAssay (NCI).
Compounds without any hit were thinned out: in the full panel of roughly 83,000, 20% have a hit.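 Cell lines were cultured in 96-well plates, exposed to a single compound concentration, and assessed for percent growth 48 hours later.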 Calls of active or inactive are those of the source. How the source made its calls: active means growth percent below 10; inactive means the rest.

Key:
Assay in all cases: NCI-60 one-dose screen, 48 h (100 = growth as untreated, 0 = no growth, -100 = all killed)
Settings in all cases: 10 µM unless noted
[1] = test system: SK-MEL-2 melanoma
[2] = test system: EKVX NSCLC
[3] = test system: SN12C renal
[4] = test system: UO-31 renal
[5] = test system: TK-10 renal
[6] = test system: ACHN renal
[7] = test system: CAKI-1 renal
[8] = test system: A498 renal
[9] = test system: MOLT-4 leukemia

Measured: growth

N=C(N)c1ccc(-c2ccc(-c3cncc4ccccc34)s2)s1
inactive: [1] 79.3% | [8] 70.2%
active: [2] -65.7% | [3] -63% | [4] -76.6% | [5] -93.5% | [6] -88.5% | [7] -91.4% | [9] -50.3%

Cc1nc2ccccc2c(/C=C/c2ccc(Cl)cc2)c1C(=O)/C=C/c1ccc(F)cc1
active: [1] 3.88% | [3] -10.2% | [4] -79.4% | [6] 3.87% | [7] -10.1% | [8] -4.11% | [9] 4%
inactive: [2] 29.9% | [5] 43.3%

COc1ccccc1CNCCCN1C(=O)c2ccc3c4c(ccc(c24)C1=O)C(=O)N(CCCNCCCCN)C3=O
active: [1] -67.9% | [2] 8.85% | [3] -39.3% | [5] -1.84% | [6] 7.77% | [8] -52% | [9] 0.762%
inactive: [4] 11.2% | [7] 33.7%

NC(N)=NN=C(c1ccccc1)c1ccccc1
inactive: [1] 39.3% | [2] 65.3% | [3] 51.3% | [4] 63.6% | [5] 46.1% | [6] 48.1% | [7] 50.4% | [8] 34% | [9] 31.8%

C=CCn1c(C)nc2cc(Nc3nc(Cl)nc4ccccc34)ccc21
inactive: [1] 99.5% | [2] 93.7% | [3] 97.3% | [4] 93.8% | [5] 114% | [6] 103% | [7] 87.2% | [8] 55.4% | [9] 78.7%

Cc1ccc(-c2cc3c(cc2O)C2CCCCC2(N2CCOCC2)O3)cc1 (stereo unspecified)
inactive: [1] 101% | [2] 107% | [3] 93.1% | [4] 84.5% | [5] 116% | [6] 112% | [7] 96% | [8] 114% | [9] 84.1%

COc1ccc(/C=N\NC(=O)c2cc(-c3ccc(Br)cc3)n(-c3ccc(S(N)(=O)=O)cc3)n2)cc1
active: [8] -6.38%
inactive: [1] 54.3% | [2] 61.2% | [3] 63% | [4] 50.1% | [5] 29.1% | [6] 44.3% | [7] 26.3% | [9] 62.3%

CN(Cc1cnc2nc(N)nc(N)c2n1)c1ccc(C(=O)N[C@@H](CCc2nn[nH]n2)c2nn[nH]n2)cc1
inactive: [1] 75.3% | [2] 85.7% | [3] 36% | [4] 43.1% | [5] 56.4% | [6] 33.6% | [7] 29.3% | [8] 97.2% | [9] 28.2%

Cc1ccc(C(=O)COc2cccc(/C=C3\Oc4ccccc4C3=O)c2)cc1
inactive: [1] 105% | [2] 97.1% | [3] 105% | [5] 114% | [6] 97.6% | [7] 47.6% | [8] 147% | [9] 73.8%
active: [4] -37.1%

Cc1ccc(N2CCN(C(=S)c3cccs3)CC2)cc1
inactive: [1] 94.9% | [2] 108% | [3] 102% | [4] 94.8% | [5] 87.3% | [6] 120% | [7] 96.4% | [8] 99.1% | [9] 93.6%

COC(=O)c1c2c(c(C)[n+]([O-])c1C)C(=O)C(NCc1ccc(F)c(Cl)c1)=CC2=O
inactive: [1] 29.4% | [2] 37.8% | [4] 41.7% | [5] 58.8% | [6] 30.9% | [7] 34% | [8] 78%
active: [3] -0.149% | [9] -19.2%

NC(=N\N=C/c1cccc([N+](=O)[O-])c1)/C(N)=N\N=C/c1cccc([N+](=O)[O-])c1
inactive: [1] 75% | [2] 79.5% | [3] 86.8% | [4] 107% | [5] 27.6% | [6] 94% | [7] 53.8% | [8] 61.5% | [9] 86%

COc1ccc2c(c1)C(=O)/C(=C/c1ccc(OCC(=O)Nc3nccs3)cc1)O2
inactive: [1] 112% | [2] 32.7% | [3] 48.2% | [5] 93.9% | [6] 49% | [8] 99.7%
active: [4] -80.8% | [7] -78.4% | [9] -72.9%

COc1ccc(/C=c2\nc3n(-c4ccccc4)c4nc5c6c(sc5c(=N)n4n-3c2=O)CCCC6)cc1
inactive: [1] 99.4% | [2] 67% | [3] 86.4% | [4] 49.5% | [5] 124% | [6] 75.1% | [7] 72.9% | [8] 58.9% | [9] 56.3%

N=c1sc(Cc2ccc(Cl)cc2)cn1CC(=O)c1ccc(F)cc1
inactive: [1] 97.1% | [2] 70.5% | [3] 87.5% | [4] 57.6% | [5] 66.9% | [6] 47.2% | [7] 44.6% | [8] 91.1% | [9] 71.3%

COc1ccc2c(c1)CCCN2c1c2ccccc2nc2ccccc12
active: [8] -4.56%
inactive: [1] 35.4% | [2] 45% | [3] 39.5% | [4] 29.8% | [5] 48.2% | [6] 24.5% | [7] 27.8% | [9] 15.4%

O=C(/C=C/c1ccc(Cl)nc1)c1ccc(Cl)cc1Cl
inactive: [1] 106% | [2] 97.5% | [3] 106% | [4] 89.3% | [5] 100% | [6] 93.1% | [7] 71.2% | [8] 88.8% | [9] 15.9%

COc1ccc2occ(C3=C(c4c[nH]c5ccccc45)C(=O)N(O)C3=O)c2c1
inactive: [1] 102% | [2] 93.1% | [3] 95.9% | [4] 61.9% | [5] 126% | [6] 95.3% | [7] 83.6% | [8] 118% | [9] 102%

O=C1C=C[C@]2(C[C@@H](c3cccc(C(F)(F)F)c3)O[C@@H](c3cccc(C(F)(F)F)c3)O2)O1
active: [1] -26.7% | [3] 0.629% | [4] -77.3% | [5] -85.5% | [6] -49.4% | [9] 3.17%
inactive: [2] 80.9% | [7] 32.8% | [8] 31%

Cc1ccc(CCC(=O)Nc2ncc(Cc3cc(Cl)ccc3Cl)s2)o1
active: [8] 6.53%
inactive: [1] 65% | [2] 41% | [3] 23.4% | [4] 32% | [5] 57% | [6] 28.8% | [7] 26.2% | [9] 14%

Cc1c2c(c(C)c3c1oc1cc(O)ccc13)C(=O)N(CCN1CCCCC1)C2=O
inactive: [1] 105% | [2] 101% | [3] 85.9% | [4] 74.9% | [5] 96.7% | [6] 84.3% | [7] 76.3% | [8] 106% | [9] 80.4%

C=C(C)[C@@H]1CC[C@]2(C(=O)NC3CCCCC3)CC[C@]3(C)[C@H](CC[C@@H]4[C@@]5(C)CCCNC(C)(C)[C@@H]5CC[C@]43C)[C@@H]12
active: [9] -2.14%
inactive: [1] 35% | [2] 77.6% | [3] 61.6% | [4] 61.5% | [5] 86.5% | [6] 51% | [7] 26.4% | [8] 68.7%

NC(=N\N=C/c1ccccc1[N+](=O)[O-])/C(N)=N\N=C/c1ccccc1[N+](=O)[O-]
inactive: [1] 98.4% | [2] 98.5% | [3] 108% | [4] 116% | [5] 99.6% | [6] 109% | [7] 95.2% | [8] 85.9% | [9] 113%

c1cc2ccc3cc2cc1CNCCOCCNCc1ccc2ccc(cc2c1)CNCCOCCNC3
inactive: [2] 21.4% | [4] 73.7% | [6] 70% | [7] 15.4% | [8] 31.7%
active: [1] -63.5% | [3] -19.9% | [5] 8.5% | [9] 4.08%

COc1ccc2[nH]c(O)c(/C=c3/cc4c(c(-c5ccc(F)c(OC)c5)n3)=Nc3ccccc3-4)c2c1
active: [9] 1.77%
inactive: [1] 96.3% | [2] 89.5% | [3] 88.6% | [4] 74.7% | [5] 87.2% | [6] 52.2% | [7] 88.3% | [8] 69.6%

CC1=CN2C(=O)C3C4=C(CCCC4)SC3N=C2CN1c1c(C)cccc1C (stereo unspecified)
inactive: [1] 116% | [2] 81% | [3] 99.6% | [4] 90.7% | [5] 100% | [6] 96.2% | [7] 81.1% | [8] 92% | [9] 77%

NNC(=O)c1nc(N)n(-c2ccc(S(N)(=O)=O)cc2)n1
inactive: [1] 107% | [2] 98.2% | [3] 97.6% | [4] 76.2% | [5] 104% | [6] 100% | [7] 88% | [8] 103% | [9] 105%

COc1cc(/C=C/C(=O)c2cccc(-n3cc(-c4ccccc4)[nH]c3=O)c2)ccc1O
active: [9] 6.81%
inactive: [1] 56.5% | [2] 70.7% | [3] 27.9% | [4] 36.4% | [5] 81.6% | [6] 34.4% | [7] 45.8% | [8] 116%

COC1=C(OC)C(=O)C(OC)=C(OC)C1=O
active: [9] -24.5%
inactive: [1] 118% | [2] 102% | [3] 94.9% | [4] 81.2% | [5] 124% | [6] 118% | [7] 98.9% | [8] 77.2%
